Test results from the supplement of paper PMC6135742.
Several values for one entry are separate records, joined by “and”; a condition that tells them apart may be missing. Equal values may be shown once. Where a name gives a salt, the structure may show the parent alone. ± gives the standard deviation of the averaged measurements. The full ranking holds about 2,600 compounds; the median of “total cell number (DAPI+ nuclei) relative to DMSO vehicle control” is about -1.4, and the lowest 2% start at about -23. What follows is part of a selection rich in the lowest values, with near analogues and random picks from the rest.

Each compound was assayed on jimpy (Plp1 jimpy) mouse iPSC-derived oligodendrocyte progenitor cells (assay: total cell number (DAPI+ nuclei) relative to DMSO vehicle control (SDs above negative control mean); higher = more surviving cells). Conditions: 10 µM; 3 days.
Description: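 Primary phenotypic screen of >3,000 bioactive compounds (Selleck L1700 and Sigma LO1280 libraries) at a single dose of 10 µM. Compounds were added to jimpy (Plp1 mutant) mouse iPSC-derived OPCs at the start of thyroid hormone-induced oligodendrocyte differentiation, one well per compound in 384-well plates. After 3 days cells were stained for MBP, Sox10 and DAPI and imaged with an Operetta system. MBP+ oligodendrocyte number and total cell number were expressed as the number of SDs above the mean of the DMSO negative control on the same plate (n=16 control wells per plate). Hits were defined as >=4 SD for oligodendrocytes and >=2 SD for total cells.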
`CC(C)(C)C(=O)Oc1ccc(S(=O)(=O)Nc2ccccc2C(=O)NCC(=O)O)cc1` [Sivelestat sodium salt hydrate] was tested, and the total cell number was 0.0346. `OCCN1CCN(CC/C=C2/c3ccccc3Sc3ccc(C(F)(F)F)cc32)CC1` [cis-(Z)-Flupenthixol dihydrochloride] showed a total cell number of -7.96. `CN(C)CCN1C(=O)c2cccc3cc(N)cc(c23)C1=O` [Amonafide] showed a total cell number of -24. Compound `O=C(CCCCCN1C(=O)c2cccc3cccc(c23)C1=O)NO` [Scriptaid] has a total cell number of -6.21. Work on `CC(NC(=O)c1ccccc1/N=C/c1c(O)ccc2ccccc12)c1ccccc1` (centres undefined) [Sirtinol] yielded a total cell number of -0.73. Compound `CCC(=O)O[C@]1(C(=O)CCl)[C@@H](C)C[C@H]2[C@@H]3C[C@H](F)C4=CC(=O)C=C[C@]4(C)[C@@]3(F)[C@@H](O)C[C@@]21C` [Halobetasol Propionate] has a total cell number of 10.4. Compound `O=C(O)CC[C@H]1CC[C@@](c2cc(F)ccc2F)(S(=O)(=O)c2ccc(Cl)cc2)CC1` has a total cell number of 0.0291. `CC(C)(C)c1cnc(CSc2cnc(NC(=O)C3CCNCC3)s2)o1` showed a total cell number of -22.9. Compound `Nc1ncnc2c1nc(Br)n2C1OC2COP(=O)(O)O[C@@H]2C1O` (some centres undefined) [8-Bromo-cAMP sodium] has a total cell number of -0.722. With `CC(C)[C@H]1C(=O)N[C@@H](CCCNC(=N)N)C(=O)NCC(=O)N[C@@H](CC(=O)O)C(=O)N[C@H](Cc2ccccc2)C(=O)N1C` [Cilengitide] the total cell number was 1.19. `COc1cc(C(=O)OCCCN2CCCN(CCCOC(=O)c3cc(OC)c(OC)c(OC)c3)CC2)cc(OC)c1OC` [Dilazep hydrochloride] was tested, and the total cell number was -5.8. `COc1cc(Nc2c(C#N)cnc3cc(OCCCN4CCN(C)CC4)c(OC)cc23)c(Cl)cc1Cl` [Bosutinib] was tested, and the total cell number was -10.5. `COc1cc(Nc2c(C#N)cnc3cc(OCCCN4CCN(C)CC4)c(OC)cc23)c(Cl)cc1Cl` [Bosutinib (SKI-606)] showed a total cell number of -26.4. For `COc1cc2nc(N3CCCN(C)CC3)nc(NC3CCN(Cc4ccccc4)CC3)c2cc1OC`, the total cell number was -10.1 and -15.2. For `COc1cc2/c(=N/c3ccc(Br)cc3F)nc[nH]c2cc1OCC1CCN(C)CC1` [Vandetanib (ZD6474)], the total cell number was -26.7. For `COc1ccc(C[C@H](NC(=O)[C@H](C)NC(=O)CN2CCOCC2)C(=O)N[C@@H](Cc2ccccc2)C(=O)[C@@]2(C)CO2)cc1`, the total cell number was -12.1. Work on `CC(C)(N)c1ncc(-c2ccc(OC(F)(F)F)cc2)[nH]1` yielded a total cell number of -3.28. `Oc1cccc(-c2nc(N3CCOCC3)c3oc4ncccc4c3n2)c1` gave a total cell number of -21. `N#CC(C#N)=C(N)/C(C#N)=C/c1cc(O)c(O)c(O)c1` [Tyrphostin 51] showed a total cell number of -1.44. In the case of `C[C@H](Oc1cc(-c2cnn(C3CCNCC3)c2)cnc1N)c1c(Cl)ccc(F)c1Cl` [(S)-crizotinib], the total cell number is reported as -15.7. `C[C@@H](Oc1cc(-c2cnn(C3CCNCC3)c2)cnc1N)c1c(Cl)ccc(F)c1Cl` showed a total cell number of -27.1. `Fc1cc(-c2cccc3ncc(-c4cnn(C5CCNCC5)c4)nc23)cc(F)c1CN1CCOCC1` gave a total cell number of -12.4. In the case of `C=CCc1cccc(/C=N/NC(=O)CN2CCN(Cc3ccccc3)CC2)c1O`, the total cell number is reported as -9.01 ± 1.4. Work on `O=C(Nc1ccc(S(=O)(=O)Nc2ccccc2Cl)c(Cl)c1)c1ccccn1` yielded a total cell number of 0.173. Compound `O=c1cc2c(=O)oc3cc(O)c(O)oc3c2c(O)c1O` [Galloflavin potassium] has a total cell number of -1.51. Work on `CN1CCN(C(=O)c2cc3cc(Cl)ccc3[nH]2)CC1` yielded a total cell number of -2.98. In the case of `Cc1[nH]c(/C=C2\C(=O)Nc3ccc(S(=O)(=O)Cc4c(Cl)cccc4Cl)cc32)c(C)c1C(=O)N1CCC[C@@H]1CN1CCCC1`, the total cell number is reported as -27.2. For `Cc1[nH]c(/C=C2\C(=O)Nc3ccc(S(=O)(=O)N(C)c4cccc(Cl)c4)cc32)c(C)c1C(=O)N1CCN(C)CC1`, the total cell number was -26.7. `CC(C)C[C@H](NC(=O)[C@H]1O[C@@H]1C(=O)O)C(=O)NCCCCN=C(N)N` was tested, and the total cell number was -3.4 ± 0.35. `CN1[C@@H]2CC[C@H]1C[C@@H](OC(=O)C(O)c1ccccc1)C2` (mixture of isomers) [DL-Homatropine hydrobromide] gave a total cell number of 0.0407. `Cc1nc(NC(=O)N2CCC[C@H]2C(N)=O)sc1-c1ccnc(C(C)(C)C(F)(F)F)c1` was tested, and the total cell number was -10.3. `COc1cc(C(O)C(=O)O)ccc1O` (racemic) [(±)-Vanillylmandelic acid] was tested, and the total cell number was -0.443. Work on `CC(=O)Nc1nc(C)c(-c2ccc(Cl)c(S(=O)(=O)NCCO)c2)s1` yielded a total cell number of -15.8. `C[C@H](c1ccc(F)cc1CCCC(=O)O)N(c1cc(F)ccc1F)S(=O)(=O)c1ccc(Cl)cc1` gave a total cell number of -4.06. Compound `CCN(CC)CCCCNc1ncc2cc(-c3cc(OC)cc(OC)c3)c(NC(=O)NC(C)(C)C)nc2n1` has a total cell number of -24.8. `COc1cc(OC)cc(-c2cc3cnc(N)nc3nc2NC(=O)NC(C)(C)C)c1` was tested, and the total cell number was -5.24. `CCN(CC)CCCCCCCCOC(=O)c1cc(OC)c(OC)c(OC)c1` [TMB-8 hydrochloride] gave a total cell number of 2.1. In the case of `C=C1CC[C@@H]2[C@](C)(CO)[C@H](O)CC[C@@]2(C)[C@@H]1C/C=C1/C(=O)OC[C@H]1O` [Andrographolide], the total cell number is reported as -9.57. `C=CC(=O)Nc1ccc2ncnc(Nc3cccc(Br)c3)c2c1` was tested, and the total cell number was -13.1. `N[C@@H](Cc1ccc(F)cc1)C(=O)O` [p-Fluoro-L-phenylalanine] gave a total cell number of -1.39. `Cc1ccc([N+](=O)[O-])cc1S(=O)(=O)N(C)/N=C/c1cnc2ccc(Br)cn12` was tested, and the total cell number was -25.8. `O=C(O)C1=CO[C@@H](O[C@@H]2O[C@H](CO)[C@@H](O)[C@H](O)[C@H]2O)[C@@H]2C(CO)=CC[C@H]12` [Geniposidic acid] gave a total cell number of -0.368. Work on `COc1ccc(S(=O)(=O)Nc2nc(-c3cccc([N+](=O)[O-])c3)cs2)cc1OC` yielded a total cell number of -0.431. For `O=C(c1cc(O)c(O)c([N+](=O)[O-])c1)c1ccccc1F`, the total cell number was 0.768. In the case of `CN(C)CC[C@H](CSc1ccccc1)Nc1ccc(S(=O)(=O)NC(=O)c2ccc(N3CCN(Cc4ccccc4-c4ccc(Cl)cc4)CC3)cc2)cc1[N+](=O)[O-]`, the total cell number is reported as -23.1. Work on `CC1(C)CCC(c2ccc(Cl)cc2)=C(CN2CCN(c3ccc(C(=O)NS(=O)(=O)c4ccc(N[C@H](CCN5CCOCC5)CSc5ccccc5)c(S(=O)(=O)C(F)(F)F)c4)cc3)CC2)C1` [ABT-263 (Navitoclax)] yielded a total cell number of -16.7. `CC1(C)CCC(CN2CCN(c3ccc(C(=O)NS(=O)(=O)c4ccc(NCC5CCOCC5)c([N+](=O)[O-])c4)c(Oc4cnc5[nH]ccc5c4)c3)CC2)=C(c2ccc(Cl)cc2)C1` was tested, and the total cell number was -3.38. `CCOC(=O)c1c(CSc2ccccc2)n(C)c2cc(Br)c(O)c(CN(C)C)c12` [Arbidol HCl] was tested, and the total cell number was -4.97. `COC(=O)C1=C(C)NC(C)=C(C(=O)OCCN2CCN(C(c3ccccc3)c3ccccc3)CC2)C1c1cccc([N+](=O)[O-])c1` (centres undefined) [Manidipine] was tested, and the total cell number was -13. `COC(=O)C1=C(C)NC(C)=C(C(=O)OCCN2CCN(C(c3ccccc3)c3ccccc3)CC2)C1c1cccc([N+](=O)[O-])c1` (centres undefined) [Manidipine 2HCl] gave a total cell number of -11.4. `C=CCN1CCc2cc(O)c(O)cc2C(c2ccccc2)C1` (racemic) was tested, and the total cell number was -1.7. `C[C@@]1(C(=O)Nc2ccc(F)nc2)CCCN1c1nc(Nc2cc(C3CC3)n[nH]2)c2cccn2n1` was tested, and the total cell number was -24.7. In the case of `O=C(COc1cccc2c(=O)[nH]ccc12)c1ccccc1`, the total cell number is reported as -0.123. For `CCc1ccc2c(-c3cccc(Cl)c3)nc(=O)n(CC)c2n1`, the total cell number was 0.722. For `CC(C)NC[C@@H](C(=O)N1CCN(c2ncnc3c2[C@H](C)C[C@H]3O)CC1)c1ccc(Cl)cc1`, the total cell number was -8.76. `COc1ccc(C2=N[C@@H](c3ccc(Cl)cc3)[C@@H](c3ccc(Cl)cc3)N2C(=O)N2CCNC(=O)C2)c(OC(C)C)c1` [Nutlin-3] was tested, and the total cell number was -23.5. `C=C1C(=O)O[C@@H]2/C=C(\C)CC/C=C(\C)CC[C@@H]12` [Costunolide] gave a total cell number of -21. With `CN1CCN(c2ccc3nc(-c4c(N)c5c(F)cccc5[nH]c4=O)[nH]c3c2)CC1` [Dovitinib (TKI-258, CHIR-258)] the total cell number was -25.7. With `CN1CCN(c2ccc3nc(-c4c(N)c5c(F)cccc5[nH]c4=O)[nH]c3c2)CC1` [Dovitinib (TKI-258) Dilactic Acid] the total cell number was -12.1. Work on `COc1cc(CCc2cc(NC(=O)c3ccc(N4CC(C)NC(C)C4)cc3)n[nH]2)cc(OC)c1` (centres undefined) yielded a total cell number of -10.9. In the case of `NC/C=C/C(=O)O` [(E)-4-amino-2-butenoic acid], the total cell number is reported as -1.89. Work on `CC(C)NCC(O)COc1cccc2ccccc12` (racemic) [(±)-Propranolol hydrochloride] yielded a total cell number of -1.57. `c1ccc(-c2[nH]ncc2-c2ccnc3ccccc23)nc1` gave a total cell number of -2.66. `OC[C@H]1O[C@H]([S-])[C@H](O)[C@@H](O)[C@@H]1O.[Au+]` [Aurothioglucose] showed a total cell number of -2.94. With `O=C(c1ccc(/C=C/c2n[nH]c3ccccc23)cc1)N1CCNCC1` the total cell number was -13.2. In the case of `COCC[n+]1c2c(n(Cc3cnccn3)c1C)C(=O)c1ccccc1C2=O` [YM155 (Sepantronium Bromide)], the total cell number is reported as -27.7. Work on `Cc1ccc2c(c1)C(=O)C1(O)CCN(c3ccccc3)C1=N2` (single isomer, unassigned; (-)) [(-)-Blebbistatin] yielded a total cell number of -14.8. Work on `CNC(=O)CN1CCC(Oc2cc3c(Nc4cccc(Cl)c4F)ncnc3cc2OC)CC1` [AZD8931 (Sapitinib)] yielded a total cell number of -10.1. `CN1CCN(CCOc2cc(OC3CCOCC3)c3c(Nc4c(Cl)ccc5c4OCO5)ncnc3c2)CC1` [Saracatinib (AZD0530)] was tested, and the total cell number was -22.8. Compound `Cc1ccc(Sc2cncc3sc(C(N)=O)cc23)cc1` has a total cell number of 0.0291. In the case of `O=C(Nc1ccccc1)N1CCN(c2nc(-c3ccccc3)ns2)CC1`, the total cell number is reported as 0.543. Work on `CC(C)C[C@H](C(=O)O)c1cc(-c2ccc(C(F)(F)F)cc2)cc(-c2ccc(C(F)(F)F)cc2)c1` yielded a total cell number of 10.7. In the case of `COc1ccccc1CN[C@H]1CCCN[C@H]1c1ccccc1`, the total cell number is reported as -1.93. Compound `CCCCCCCCCCCCCCCCn1cc[n+](Cc2ccccc2)c1C` has a total cell number of -16.7.
